Many of the other results were omitted from the sample, so hits are more common in it than they were.
PKM2 inhibitor = qHTS Assay for Inhibitors of Human Muscle isoform 2 Pyruvate Kinase; AID 1634, 2009; purified PKM2, ATP generation, Kinase-Glo luminescence; Pyruvate kinase PKM (Homo sapiens), P14618; Potency, µM (top dose mostly 57.5 µM), for inactives: at the highest dose activity change, negative = inhibition, most hits filed as inhibitors; 260,000 tested, 0.058% active; active means well fitted inhibition curve with a large enough effect; further: nearly all actives have a fitted effect of over 60% in size
Target sequence (P14618 whole entry, looked up, canonical isoform): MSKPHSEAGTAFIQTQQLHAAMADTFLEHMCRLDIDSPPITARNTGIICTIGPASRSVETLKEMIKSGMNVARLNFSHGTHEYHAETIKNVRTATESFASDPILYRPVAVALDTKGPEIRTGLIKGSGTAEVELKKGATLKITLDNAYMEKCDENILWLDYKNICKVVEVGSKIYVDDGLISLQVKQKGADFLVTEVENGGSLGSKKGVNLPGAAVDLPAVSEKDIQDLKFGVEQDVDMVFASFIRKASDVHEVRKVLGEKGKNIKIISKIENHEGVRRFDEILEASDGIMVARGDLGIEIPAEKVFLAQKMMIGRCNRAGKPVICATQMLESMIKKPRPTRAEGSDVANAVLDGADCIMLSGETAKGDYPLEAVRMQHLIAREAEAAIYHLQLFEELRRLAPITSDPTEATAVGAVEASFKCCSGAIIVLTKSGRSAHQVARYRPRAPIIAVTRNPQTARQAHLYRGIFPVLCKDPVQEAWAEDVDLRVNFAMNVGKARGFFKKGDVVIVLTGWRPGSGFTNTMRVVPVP
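Coupled luciferase luminescence (Kinase-Glo) detects ATP generated from 0.1 mM ADP and 0.5 mM PEP in imidazole buffer pH 7.2 with KCl, MgCl2; 1 h at room temperature. Enzyme at intermediate activity; normalized to uninhibited and no-enzyme controls.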
Starred values were filed as active, the others as inactive; [ ] = remark or other dose. Potency means the concentration at half of the fitted maximal effect.

SMILES	PKM2 inhibitor
Oc1cc2c(cc1CN1CCc3ccccc3C1)OCO2	32.3%
O=C(c1ccc2c(=O)n3c(nc2c1)CCCCC3)N1CCN(C(c2ccccc2)c2ccccc2)CC1	47.3%
Cc1ccc(-c2nc3ccccc3n2C)o1	12.6µM*
CC1(C)CC(=O)C(C(C2=C(O)CC(C)(C)CC2=O)c2ccc(Br)s2)C(=O)C1 (stereo not given)	43.8%
Cc1oc(-c2ccc(Cl)cc2)cc1C(=O)/C(C#N)=C/Nc1ccccc1	31.4%
COc1ccc(-c2cc3nc(C)cc(N)n3n2)cc1	14.1µM*
COC(=O)[C@@]1(Cc2ccc(F)cc2)[C@H]2c3cc(C(=O)N(C)C)n(CCc4ccc(O)c(O)c4)c3C[C@H]2CN1C(=O)c1ccccc1	41.9%
CCc1ccccc1N1C(=O)C(Cl)=C(N2CCOCC2)C1=O	30.7%
Cc1ccc(S(=O)(=O)N2CCN(C(=S)NCc3ccc4c(c3)OCO4)CC2)cc1	39.6%
COc1cccc2nc3cc(C)c(C)cc3nc12	14.1µM*
CC(=O)Oc1ccc(NC(=O)Cc2ccccc2)c(C(=O)O)c1	-0.6%
Cc1ccc(C)c(NS(=O)(=O)c2c(C)nc3sccn3c2=O)c1	52.7%
c1ccc(C2=NNC(=NC3CC3)SC2)cc1	14.1µM*
Cc1cccc(NC(=O)c2cc([N+](=O)[O-])ccc2NCC2CCCO2)n1 (stereo not given)	46.9%
O=C(COC(=O)C1CC1)NC(=O)NCc1ccccc1	116.8%
CC(C)n1c(SCC(=O)Nc2ccccc2)nc2c1c(=O)n(C)c(=O)n2C	73.4%
COC(=O)C1CCN(S(=O)(=O)c2ccc(OC)cc2)CC1	36.2%
O=C(Nc1ccc2c(c1)OCCO2)c1ccccn1	14.1µM*
O=C(/C=C/c1ccco1)N(Cc1ccc(Cl)cc1)C1CCS(=O)(=O)C1 (stereo not given)	32.0%
Cc1ccc(C(=O)OCn2ncc(Cl)c(Cl)c2=O)cc1	30.6%
CC(=O)N1[C@H](C)C=C[C@]1(Cc1ccccc1)C(=O)NCc1ccc(C)o1	51.5%
Cc1nc(-c2ccc(S(=O)(=O)NCc3ccccn3)s2)cs1	45.1%
CCN(CC)CCn1c(C)nc2ccccc21	0.4%
COc1cc(NC(=O)CSc2nnc3c(n2)[nH]c2ccc(S(=O)(=O)NC(C)C)cc23)cc(OC)c1OC	81.1%
COc1ccc(N2C(=O)CC(Sc3nnc(-c4ccccc4F)n3C)C2=O)cc1 (stereo not given)	49.8%
SMILES	PKM2 inhibitor
CCCn1c(N)c(C(=O)CSc2nc(C)cs2)c(=O)n(C)c1=O	110.1%
COc1ccc(N=Nc2n(C)c3ccccc3[n+]2C)cc1	12.6µM*
Cc1nc2ccc(C(=O)NCc3ccc4c(c3)OCO4)cc2s1	36.3%
O=C1CCN(S(=O)(=O)c2ccccc2)CCN1CCOCc1ccc(Cl)cc1	47.5%
c1ccc(-c2nc(-c3ccco3)cs2)nc1	41.3%
CC(C)C1Oc2ccccc2N(CC(=O)N(Cc2ccncc2)Cc2ccco2)C1=O (stereo not given)	35.5%
Cc1noc(C)c1COc1cccc(C(=O)Oc2ccc3c(c2)OCO3)c1	0.7%
Cc1c(Br)cc(C(=O)NCc2ccco2)c(C)c1C	30.6%
O=C(CCc1ccccc1)N1CCN(S(=O)(=O)c2cccs2)CC1	83.5%
Cc1cc2[nH]c(=O)c(=O)[nH]c2cc1S(=O)(=O)Nc1cccc(Cl)c1C	71.3%
CCn1c(CCc2ccccc2)nc2ccccc21	30.9%
COc1cccc(Cn2nc(C(=O)O)c3ccccc3c2=O)c1	37.8%
Cc1nc(-c2ccc(Cl)cc2)sc1C1(C)CC(c2ccc(F)cc2)=NO1 (stereo not given)	-1.6%
Cc1cccc(NS(=O)(=O)c2cc3c(cc2C)NC(=O)CO3)c1	89.4%
CCOC(=O)C(Nc1ccc2ccccc2c1)C(=O)OCC	30.4%
Cc1cc(NC(=O)C2CCCCC2)ncc1NC(=O)c1ccccn1	52.5%
O=C(Nc1ccccc1C(=O)N/N=C/c1ccncc1)c1ccccc1	14.1µM*
CCOc1ccc(NS(=O)(=O)c2ccc3ncsc3c2)cc1	55.5%
O=S(=O)(NNc1ccc(F)cc1F)c1cccc(Cl)c1	50.5%
CC(C)=NNc1nc2c(c(=O)n(C)c(=O)n2C)n1CCc1ccccc1	56.7%
Cc1ccc(-c2nc3c(c(=O)[nH]c(=O)n3Cc3ccccc3)n2C)o1	48.1%
O=C(CCc1ccccc1)Nc1ccc(S(=O)(=O)Nc2nccs2)cc1	36.8%
COc1ccc(OCC(O)CNS(=O)(=O)c2cccc(Cl)c2)cc1 (stereo not given)	35.8%
CC(=O)c1c(C)oc2ccc(N(C(C)=O)S(=O)(=O)c3cccc4cccnc34)cc12	75.8%
Fc1ccccc1-c1nc2ccccc2[nH]1	31.6µM*
Cc1ccc(CSC2=Nc3sccc3C3=NC(=O)CN23)cc1	42.9%
N/C(=N\OC(=O)c1ccc(Cl)cc1)c1ccccn1	7.08µM*
O=C(CN1CCN(c2ccc(O)cc2)CC1)Nc1ccc2c(c1)OCCO2	35.2%

Bioassay records as filed in PubChem BioAssay.
